HT1080-NT tox = qHTS for induction of synthetic lethality in tumor cells producing 2HG: qHTS for the HT-1080-NT fibrosarcoma cell line; 360,000 compounds, 1.6% hits; AID 686970, 2013; HT-1080-NT fibrosarcoma viability, CellTiter-Glo ATP luminescence, 48 h; Potency, µM (highest dose often 46.1 µM), for inactives: top-dose activity, negative = less viability, most hits filed as cytotoxic;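 note: NT is the 2HG producing partner of a matched IDH1 knockdown line; potency is the fitted concentration of half-maximal effect; 0% = DMSO-treated cells and -100% = media-only wells without cells; nearly all actives have a fitted effect of over 55% in size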
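Fibrosarcoma NT cells, 750 per well in 5% FBS RPMI, were exposed to compound for 48 hours. Viability: CellTiter-Glo luminescence.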
TDP1 cell noCPT = qHTS for Inhibitors of human tyrosyl-DNA phosphodiesterase 1 (TDP1): qHTS in cells in absence of CPT; DT40 Tdp1-/- hTDP1 cells, no CPT, ATP luminescence, 48 h; Potency, µM (top dose mostly 46.2 µM), for the others: top-dose activity change, negative = growth inhibition, most hits filed as inhibitors; 420,000 compounds, 15% hits; AID 686978, 2013; note: potency is the fitted concentration of half-maximal effect; nearly all actives have a fitted effect of over 55% in size
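Chicken DT40 Tdp1-/- cells stably complemented with human TDP1 were seeded at 400 cells/well with DMSO in place of 20 nM camptothecin. After compound pinning, cells grew at least 48 hr at 37 °C; viability read by CellTiter-Glo luminescence.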
TDP1 cell CPT = qHTS for Inhibitors of human tyrosyl-DNA phosphodiesterase 1 (TDP1): qHTS in cells in presence of CPT; Potency, µM (highest dose often 46.2 µM), without a hit: at the highest dose activity change, negative = growth inhibition, most hits filed as inhibitors; 420,000 compounds, 12% hits; chicken DT40 Tdp1-/-;hTDP1 cells + 20 nM CPT, ATP luminescence, 48 h; note: potency is the fitted concentration of half-maximal effect; nearly all actives have a fitted effect of over 55% in size
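Cell growth measured by CellTiter-Glo luminescence after a minimum 48 h, 37 C compound exposure with 20 nM CPT in Tdp1-knockout DT40 cells stably expressing hTDP1, seeded 400/well; qHTS titration format.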
IL-1B inflam inh = qHTS for Inhibitors of Inflammasome Signaling: IL-1-beta AlphaLISA Primary Screen; THP-1 LPS/ATP IL-1B secretion, AlphaLISA, 16 h; active compounds read low; activity change, % at 57.5 µM; 360,000 compounds, 4.7% hits; AID 743279, 2014; in the data active = activity change below about -50%; inconclusive = mostly about -30% to -49%
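Secreted IL-1B measured by AlphaLISA bead assay after 16 h compound exposure of THP-1 cells; compounds (final up to 57.5 uM) added 1 h before LPS (250 ng/mL) and ATP (1.25 mM) stimulation; lower signal means less secretion.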
HT1080 IDH1KD tx = qHTS for induction of synthetic lethality in tumor cells producing 2HG: qHTS for the HT-1080-IDH1KD cell line; Potency, µM (top dose mostly 46.1 µM), for the others: top-dose activity, negative = toxicity, most hits filed as cytotoxic; AID 686971, 2013; 360,000 compounds, 2% hits; HT-1080 IDH1 knockdown viability, ATP luminescence, 48 h;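 note: potency is the fitted concentration of half-maximal effect; 0% = DMSO wells and -100% = cell-free medium wells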
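Using the IDH1-knockdown HT-1080 line run in the same batch and compound series as the NT line, viability after 48 h at 37 °C was determined by CellTiter-Glo luminescence and expressed as % activity.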
Numbers without * were called inactive; ? = inconclusive; nt = not tested or not shown; [ ] = remark or other dose. Only some compounds are listed: those with a hit (about 19% of all), similar ones and a draw of the others. Unless noted, calls come from the whole dose curve; as a rule, active = well fitted curve in the direction sought with a large enough effect; inconclusive = small, poorly fitted or top-dose-only effect, or another doubt; inactive = no such curve, though single readings can be large; an effect the other way counts as inactive or inconclusive. Unless noted, % is set by controls: 0 for no effect and ±100 for the full control effect.

SMILES | HT1080-NT tox | TDP1 cell noCPT | TDP1 cell CPT | IL-1B inflam inh | HT1080 IDH1KD tx
C=CCC[C@@H](Cc1ccc(F)cc1)C(=O)OC[C@@H]1CCCN1C(=O)[C@H](CC=C)CC(=O)N[C@H](CO)Cc1ccccc1 | -13% | 18µM* | ? | ? | -14%
O=C(COc1coc(CN2CCc3ccccc3C2)cc1=O)Nc1ccccc1F | 2% | -21% | 0% | -11 | 1%
COCCNC(=O)c1cc2c(s1)-c1ccc(Cl)cc1SC2 | -16% | ? | -17% | -57* | -24%
O=C(Nc1ccc(Br)cc1F)c1cc(S(=O)(=O)NC2CCCC2)ccc1F | nt | 16µM* | 21µM* | nt | nt
C[C@H](CO)N1C[C@H](C)[C@H](CN(C)S(=O)(=O)c2cccc(F)c2)Oc2cc(Br)ccc2S1(=O)=O | 10% | 21µM* | 26µM* | -16 | 7%
C[C@@H]1CN([C@@H](C)CO)S(=O)(=O)c2ccc(Br)cc2O[C@@H]1CN(C)S(=O)(=O)c1cn(C)cn1 | 8% | -20% | 18% | 4 | 18%
Cc1cc(Cl)c(S(=O)(=O)N2CCN(c3ccc(F)cc3)CC2)cc1OCC(N)=O | -18% | -15% | -25% | 11 | -28%
CC(C)CC1C(=O)N(Cc2cn(CCC3OCCCO3)nn2)CCS(=O)(=O)N1Cc1ccc(-c2ccncc2)cc1 (stereo unspecified) | 0% | 18µM* | 16µM* | -4 | 1%
Cn1ccsc1=NC(=O)c1ccccc1F | 10% | 14% | 17% | 7 | 9%
Cc1cc2c(cc1C)N[C@]1(C[C@H]3CCC(=O)N4CC[C@@H](C1)[C@@H]34)C(=Nc1ccccc1C)N2 | nt | ? | -81% | nt | nt
CCCNC(=S)N1CCC(C(=O)c2ccc(OC)cc2)CC1 | 6% | 21µM* | -27% | -2 | -3%
COc1ccccc1NS(=O)(=O)c1ccc(Cl)c(NC(=S)NC(=O)C2CCCC2)c1 | -25% | 29µM* | 23µM* | -6 | ?
COc1ccc(/C=C/C(=O)NC(=S)NNC(=O)c2cccnc2)cc1OC | -1% | -26% | -10% | 0 | -9%
COc1ccc(CN(Cc2ccccc2)C(=O)c2ccc(NC(C)=O)cc2)cc1COc1ccc(NC(C)=O)cc1 | -22% | ? | ? | nt | -26%
COc1ccc(CCNC(=O)c2ccc3c(c2)N(Cc2ccccc2F)C(=O)c2ccccc2S3=O)cc1OC (stereo unspecified) | nt | 26µM* | 15µM* | nt | nt
Cc1ccc(S(=O)(=O)N2CCCc3cc(NS(=O)(=O)c4cc(F)ccc4F)ccc32)cc1 | nt | 18µM* | 23µM* | nt | nt
Cc1cccc(C(=O)Nc2cccc3cccnc23)c1 | 3% | -18% | 7% | 11 | 0%
COc1ccc(OCCCCc2c(C)n[nH]c2C)cc1 | -2% | ? | 23µM* | -4 | 1%
Cc1ccc(NS(=O)(=O)c2cccc(C(=O)NCCc3c[nH]c4ccccc34)c2)c(C)c1 | -11% | ? | ? | -78* | -29%
CCOC(=O)[C@]12CCC=C1N(Cc1cccc3ccccc13)C(=O)[C@H](CC(=O)NCCCN1CCCC1=O)C2 | 16% | ? | ? | -5 | -4%
COc1ccc2c(c1)-c1nc(NC(=O)c3cc(Cl)ccc3OC)sc1CC2 | nt | ? | 8.2µM* | nt | nt
CC(=O)Nc1ccc(Nc2nc(-c3sc(C)nc3C)cs2)cc1 | -16% | ? | 16µM* | -50* | -6%

Source: PubChem
